Data reported in ChEMBL document CHEMBL2218924, “A broad activity screen in support of a chemogenomic map for kinase signalling research and drug discovery” (Biochem J, 2013).

These compounds were tested against MAP kinase-activated protein kinase 3 (Homo sapiens) (UniProt Q16644). Conditions: at 1 µM.
Sequence of MAP kinase-activated protein kinase 3 (Homo sapiens) (Q16644 whole entry, looked up): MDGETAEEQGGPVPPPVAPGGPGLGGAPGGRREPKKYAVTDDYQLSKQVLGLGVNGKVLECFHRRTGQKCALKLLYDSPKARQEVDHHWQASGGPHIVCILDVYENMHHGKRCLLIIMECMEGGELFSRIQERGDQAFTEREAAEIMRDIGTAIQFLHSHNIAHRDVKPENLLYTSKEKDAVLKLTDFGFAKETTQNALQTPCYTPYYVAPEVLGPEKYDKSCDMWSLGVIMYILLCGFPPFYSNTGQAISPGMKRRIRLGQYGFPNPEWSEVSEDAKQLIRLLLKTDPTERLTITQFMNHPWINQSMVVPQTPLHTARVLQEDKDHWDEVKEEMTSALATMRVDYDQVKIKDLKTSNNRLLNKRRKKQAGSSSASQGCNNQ

SMILES | residual activity
O=c1cc(-c2cccc3c2Sc2ccccc2S3)oc(N2CCOCC2)c1 | 115%
Oc1ccc(Nc2nc(-c3ccc(Cl)cc3)cs2)cc1 | 139%
N#CCCc1ccc2c(c1)-c1[nH]c3ccc([N+](=O)[O-])cc3c1CC(=O)N2 | 100%
CCOc1cc2ncnc(Nc3cccc(Br)c3)c2cc1OCC | 106%
CN(C)c1ccc(/C=C2\C(=O)Nc3ccccc32)cc1 | 101%
O=C(O)/C=C/c1cc(Br)c(Br)c(Br)c1Br | 107%
O=C1NC(=O)/C(=C\c2ccc3nccnc3c2)S1 | 97%
Cc1ccc(S(=O)(=O)/C=C/C#N)cc1 | 94%
COc1ccc(S(=O)(=O)N(CCO)c2ccccc2CN(C)C/C=C/c2ccc(Cl)cc2)cc1 | 118%
O=C1NC(=O)c2c1c1c3ccccc3[nH]c1c1[nH]c3cc(Br)ccc3c21 | 87%
O=C1NC(=O)c2c1c1c3ccccc3[nH]c1n1cncc21 | 86%
CO[C@H]1[C@@H](OC)C[C@H](C)[C@@H](OC)C2=CC(=O)C=C(NC(=O)/C(C)=C/C=C/[C@H](OC)[C@@H](OC(N)=O)/C(C)=C/[C@@H]1C)C2=O | 110%
CCCCc1c(-c2ccc(OC)cc2)[nH]c2nccnc12 | 130%
Cc1cc2ncc(-c3ccccc3)nc2cc1C | 135%
O=C1Nc2ccc(Cl)cc2/C1=C/c1cc(Cl)c(O)c(Cl)c1 | 92%
CCOC(=O)c1c(C)[nH]c(/C=C2\C(=O)Nc3ccccc32)c1C | 98%
CC(C)(C)n1nc(Cc2cccc3ccccc23)c2c(N)ncnc21 | 116%
CN[C@@H]1C[C@H]2O[C@@](C)([C@@H]1OC)n1c3ccccc3c3c4c(c5c6ccccc6n2c5c31)C(=O)NC4 | 101%

SMILES | residual activity
COc1ccc2c(c1)c(C1=C(c3c[nH]c4ccccc34)C(=O)NC1=O)cn2CCCN(C)C | 103%
Nc1nc(Nc2ccc(S(N)(=O)=O)cc2)nn1C(=O)c1c(F)cccc1F | 103%
N#C/C(=C(\N)Sc1ccc(N)cc1)c1ccccc1C(F)(F)F | 98%
Nc1nccc(-c2c(-c3ccc(F)cc3)ncn2C2CCNCC2)n1 | 123%
O=C1NC(=O)C(c2cn(CCCn3ccnc3)c3ccccc23)=C1Nc1ccccc1 | 126%
O=c1c2ccccc2[nH]c(=S)n1CCN1CCC(=C(c2ccc(F)cc2)c2ccc(F)cc2)CC1 | 89%
CN(C)S(=O)(=O)c1ccc2c(c1)/C(=C/c1cc3c([nH]1)CCCC3)C(=O)N2 | 94%
Nc1ncnc2[nH]nc(Nc3ccc(F)cc3)c12 | 107%
CCC(=O)Nc1ccc2ncnc(Nc3cccc(Br)c3)c2c1 | 89%
Nc1ncnc2c1cnn2-c1ccccc1 | 95%
COc1cc2ncnc(Nc3ccc(Oc4ccccc4)cc3)c2cc1OC | 118%
O=C1Nc2ccc(Br)cc2/C1=C\c1cc2c([nH]1)CCCC2 | 126%
COc1cc2nccc(Oc3ccc(NC(=S)NC(=O)c4ccccc4C)cc3)c2cc1OC | 101%
c1ccc(-c2n[nH]cc2-c2ccnc3ccccc23)nc1 | 109%
Ic1cccc(CSc2nnc(-c3ccncc3)o2)c1 | 111%
c1ccc2c(-c3ccncc3)c[nH]c2c1 | 103%
Cc1ccc(NC2=CC(=O)c3sc(C)nc3C2=O)cc1 | 85%
O=C1NC(=O)/C(=C/c2ccc3c(c2)OC(F)(F)O3)S1 | 95%
